According to PubChem BioAssay AID624481 (The Scripps Research Institute Molecular Screening Center, 2012):

Target: Prolyl endopeptidase-like (Mus musculus) (UniProt Q8C167)
Assay: mouse PREPL enzyme inhibition by screening hits – biochemical, gel-based competitive ABPP, fluorescence, HTS hits, PREPL inhibitor project (AID 624481)
Details: purified mouse PREPL, at 20 µM, active compounds read high; in the data active means inhibition above about 50%; inactive means the rest

Chain of Prolyl endopeptidase-like (Mus musculus) (Q8C167 whole entry, looked up): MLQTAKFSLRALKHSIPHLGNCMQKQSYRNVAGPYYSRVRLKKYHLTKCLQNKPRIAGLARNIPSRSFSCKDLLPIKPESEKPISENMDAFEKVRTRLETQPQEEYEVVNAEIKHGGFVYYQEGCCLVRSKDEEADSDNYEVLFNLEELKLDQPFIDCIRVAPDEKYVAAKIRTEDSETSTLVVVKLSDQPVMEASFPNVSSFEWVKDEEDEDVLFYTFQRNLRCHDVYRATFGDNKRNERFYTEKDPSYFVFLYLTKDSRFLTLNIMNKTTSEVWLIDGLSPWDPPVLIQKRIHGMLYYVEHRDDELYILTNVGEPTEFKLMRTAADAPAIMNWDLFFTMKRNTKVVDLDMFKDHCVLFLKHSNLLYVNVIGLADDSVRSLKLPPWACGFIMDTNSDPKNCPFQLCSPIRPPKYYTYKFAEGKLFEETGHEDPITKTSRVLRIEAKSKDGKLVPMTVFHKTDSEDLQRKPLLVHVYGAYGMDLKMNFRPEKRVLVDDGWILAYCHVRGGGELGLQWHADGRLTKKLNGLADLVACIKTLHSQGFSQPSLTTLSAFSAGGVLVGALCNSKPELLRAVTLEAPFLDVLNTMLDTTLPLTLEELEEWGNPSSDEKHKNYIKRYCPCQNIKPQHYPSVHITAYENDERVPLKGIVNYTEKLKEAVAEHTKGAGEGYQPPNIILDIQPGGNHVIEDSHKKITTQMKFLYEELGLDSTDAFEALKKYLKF

inhibition, inactive:
Nc1nc(-c2ccccc2)c(N=Nc2ccccc2Cl)s1 -9%
CCC[C@@H](CN1CCC[C@H]1CN1C(N)=NC[C@H]1C(C)C)N1C[C@@H](Cc2ccccc2)N(CCCC2CCCC2)C1=N -46%
COc1ccc2c(CC(=O)Nc3ccc(N4CCOCC4)cc3)coc2c1 -44%
CCC[C@@H](CN1CCC[C@H]1CN1C(N)=NC[C@H]1C(C)C)N1C[C@@H]([C@H](C)CC)N(CCCC2CCCC2)C1=N -68%
CC(=O)N1CCN(c2ccc(NCc3ccc(-c4ccc(Br)cc4)o3)cc2)CC1 -23%
C#CCOCCOCCOCCNc1nc(N2CCN(C(=O)[C@H](Cc3cc4ccccc4[nH]3)n3cc([C@@H](N)C(C)CC)nn3)CC2)nc(N2CCN(C(=O)[C@H](CCCCN)n3cc([C@@H](N)CC(C)C)nn3)CC2)n1 (some centres not stated) -29%
Cc1ccccc1OCc1nnc(SCC(=O)Nc2ccc(N3CCOCC3)c(Cl)c2)n1C -46%
CC(C)Nc1ccc(Nc2ccnc3cc4ccccc4cc23)cc1 -11%
CN1CCN(C(=O)C2=C[C@@H](c3ccc(C(F)(F)F)cc3)C[C@@H](OCCCCO)O2)CC1 -28%
CN(C)c1ccc(C(CNC(=O)COc2ccc(Cl)cc2)N2CCCC2)cc1 (configuration not stated) -25%
CC1CCCN(Cc2c(O)ccc3c(=O)c(-c4nc5ccccc5s4)c(N)oc23)C1 (configuration not stated) 3%
C#CCOCCOCCOCCNc1nc(N2CCN(C(=O)[C@H](CCCCN)n3cc([C@@H](N)C(C)CC)nn3)CC2)nc(N2CCN(C(=O)[C@H](Cc3cc4ccccc4[nH]3)n3cc([C@@H](N)CC(C)C)nn3)CC2)n1 (some centres not stated) -8%
